{"source": "PubChem BioAssay", "key": {"[1]": {"assay": "viability loss in pontine glioma line – cell-based, SU-DIPG-XVII, MIPE5.0, CellTiter-Glo, qHTS, dose response (AID 1347060);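 on AC50: cells exposed to compound for 48 hours before viability readout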", "settings": "CellTiter-Glo ATP luminescence"}, "[2]": {"assay": "viability loss in pontine glioma line – cell-based, SU-DIPG-XIII, MIPE4.0, CellTiter-Glo, qHTS, dose response (AID 1347061; cut-off not given, nearly all actives have AC50 up to about 37 µM;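 further: cells exposed to compound for 48 hours before readout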)", "settings": "CellTiter-Glo ATP luminescence"}, "[3]": {"assay": "viability loss in pontine glioma line – cell-based, JHH-DIPG-1, MIPE4.0, CellTiter-Glo, qHTS, dose response (AID 1347062; cut-off not given, nearly all actives have AC50 up to about 27 µM;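 on AC50: cells exposed to compound for two days before readout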)", "settings": "JHH-DIPG-1 viability, CellTiter-Glo ATP luminescence"}, "[4]": {"assay": "viability loss in pontine glioma line – cell-based, SU-DIPG-IV, MIPE4.0, CellTiter-Glo, qHTS, dose response (AID 1347063; cut-off not given, nearly all actives have AC50 up to about 30 µM;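 further: compound exposure lasted 48 hours before the viability readout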)", "settings": "CellTiter-Glo ATP luminescence"}, "[5]": {"assay": "viability loss in pontine glioma line – cell-based, SU-DIPG-XXV, MIPE5.0, CellTiter-Glo, qHTS, dose response (AID 1347065);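 further: cells exposed to compound for 48 hours before ATP readout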", "settings": "CellTiter-Glo ATP luminescence"}, "[6]": {"assay": "growth inhibition of DIPG cells – cell-based, MIPE4.0 library, CellTiter-Glo luminescence, qHTS (AID 1347066; cut-off not given, nearly all actives have AC50 up to about 30 µM;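 further: cells exposed to compound for 48 hours before readout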)", "settings": "SU-DIPG-VI viability, CellTiter-Glo ATP luminescence"}, "[7]": {"assay": "JHH-DIPG-1 glioma cell viability, MIPE5.0 library, CellTiter-Glo luminescence, qHTS (AID 1347067);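 further: cells exposed to compound for 48 hours before readout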", "settings": "JHH-DIPG-1 glioma viability, CellTiter-Glo ATP luminescence"}, "[8]": {"assay": "growth inhibition of DIPG cells – cell-based, MIPE5.0 library, qHTS (AID 1347068; cut-off not given, nearly all actives have IC50 up to about 30 µM;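 on IC50: cells exposed to compound for 48 hours before viability readout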)", "settings": "SU-DIPG-XXV viability"}, "[9]": {"assay": "compounds altering HSF1 focus formation in cells – imaging, Selleck Cancer Library (AID 1347162; in the data active means plate-normalised HSF1 focus index below about 0.46)", "settings": "human cells, HSF1 nuclear foci imaging, at 10 µM; SSMD: measured here: HSF1 foci SSMD mean; cell count: measured here: cell number; plate-normalised HSF1 focus index: stronger effect = lower value"}, "[10]": {"assay": "growth inhibition, single agent or in combination, cell-based, chromothripsis tumors, cisplatin or BGB combos (AID 1671449; in the data active means inhibition above about 80%;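 further: cells exposed for 96 hours; 0% = vehicle DMSO and 100% = killing by high DMSO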)", "settings": "LFS_MB_P medulloblastoma cells"}, "[11]": {"assay": "growth inhibition, single agent and combos, cell-based, chromothripsis tumors, cisplatin or BGB combos (AID 1671450; in the data active means inhibition above about 80%;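 further: cells exposed to compound for four days; 0% = vehicle DMSO and 100% = cell killing by high DMSO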)", "settings": "HDN33 neuroblastoma cells, stronger effect = higher value"}, "[12]": {"assay": "growth inhibition, single agents and combos, ICB984, cell-based, cisplatin or BGB combos, synergistic combos for chromothripsis tumors (AID 1671451; call rule not given here;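 further: cells exposed for 96 hours before readout; 0% = vehicle DMSO and 100% = killing by high DMSO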)", "settings": "ICB984 medulloblastoma cells, drug combinations, stronger effect = higher value"}, "[13]": {"assay": "growth inhibition, single agents and combos, HTB85, cell-based, BGB or cisplatin IC20 combos, synergistic combos for chromothripsis tumors (AID 1671453; in the data active means inhibition above about 80%;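 further: cells exposed for 96 hours before readout; 0% = vehicle DMSO and 100% = high DMSO killing control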)", "settings": "HTB85 osteosarcoma cells, drug combinations, stronger effect = higher value"}, "[14]": {"assay": "growth inhibition, MDA-MB-436, cell-based, BGB or cisplatin combos, synergistic combos for chromothripsis tumors (AID 1671458; call rule not given here;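 further: cells exposed for 96 hours; 0% = vehicle DMSO and 100% = killing by high DMSO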)", "settings": "MDA-MB-436 breast carcinoma growth inhibition, drug combinations, stronger effect = higher value"}, "[15]": {"assay": "BT084 cell growth, single and combined drugs, ICGC_MB145, cisplatin and BGB IC40 combos (AID 1671461; in the data active means inhibition above about 80%;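 further: cells exposed to drugs for 96 hours; 0% = vehicle DMSO and 100% = high DMSO full killing control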)", "settings": "BT084 medulloblastoma cells, drug combinations, stronger effect = higher value"}, "[16]": {"assay": "RCMB18 cell growth, single agent and combined, cisplatin and BGB IC40 combos (AID 1671462; in the data active means inhibition above about 80%;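 further: cells exposed to compound for four days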)", "settings": "RCMB18 medulloblastoma cells, stronger effect = higher value"}}, "note": "Records with an inconclusive call do not appear. The source made the active and inactive calls. Unless noted, cut-off not given; nearly all actives show AC50 up to about 26 µM."}
{"smiles": "Cc1ccc([N+](=O)[O-])cc1S(=O)(=O)N(C)/N=C/c1cnc2ccc(Br)cn12", "values": [{"measurement": "AC50", "setting": "[1]", "result": "132 nM (active)"}, {"measurement": "AC50", "setting": "[2]", "result": "20.9 nM (active)"}, {"measurement": "AC50", "setting": "[3]", "result": "33.2 nM (active)"}, {"measurement": "AC50", "setting": "[4]", "result": "23.5 nM (active)"}, {"measurement": "AC50", "setting": "[5]", "result": "118 nM (active)"}, {"measurement": "AC50", "setting": "[6]", "result": "132 nM (active)"}, {"measurement": "AC50", "setting": "[7]", "result": "166 nM (active)"}, {"measurement": "IC50", "setting": "[8]", "result": "235 nM (active)"}, {"measurement": "SSMD", "setting": "[9]", "result": 7.37}, {"measurement": "cell count", "setting": "[9]", "result": 7410}, {"measurement": "plate-normalised HSF1 focus index", "setting": "[9]", "result": "1.46 (inactive)"}, {"measurement": "inhibition", "setting": "[10]; at 0.5 µM, stronger effect = higher value", "result": "-21.6% (inactive)"}, {"measurement": "inhibition", "setting": "[10]; measured here: combination with BGB IC20, at 0.005 µM", "result": -7.86, "unit": "%"}, {"measurement": "inhibition", "setting": "[10]; measured here: combination with BGB IC40, at 0.005 µM", "result": -33.9, "unit": "%"}, {"measurement": "inhibition", "setting": "[10]; measured here: combination with BGB IC40, at 0.05 µM", "result": -17.7, "unit": "%"}, {"measurement": "inhibition", "setting": "[10]; measured here: combination with cisplatin, at 0.5 µM, stronger effect = higher value", "result": -8.16, "unit": "%"}, {"measurement": "inhibition", "setting": "[10]; measured here: combination with cisplatin, at 5 µM, stronger effect = higher value", "result": 118, "unit": "%"}, {"measurement": "inhibition", "setting": "[11]; BGB combo, at 5 µM", "result": 98.8, "unit": "%"}, {"measurement": "inhibition", "setting": "[11]; at 0.5 µM", "result": "82.5% (active)"}, {"measurement": "inhibition", "setting": "[11]; cisplatin combo, at 5 µM", "result": 99.4, "unit": "%"}, {"measurement": "inhibition", "setting": "[11]; measured here: with BGB IC20 combination, at 0.5 µM", "result": 82.3, "unit": "%"}, {"measurement": "inhibition", "setting": "[11]; measured here: with cisplatin IC20 combination, at 0.5 µM", "result": 89, "unit": "%"}, {"measurement": "inhibition", "setting": "[11]; single agent, at 5 µM", "result": 99.6, "unit": "%"}, {"measurement": "inhibition", "setting": "[12]; BGB IC20 combo, at 0.005 µM", "result": 93.2, "unit": "%"}, {"measurement": "inhibition", "setting": "[12]; BGB IC40 combo, at 0.005 µM", "result": 89.9, "unit": "%"}, {"measurement": "inhibition", "setting": "[12]; BGB IC40 combo, at 0.05 µM", "result": 99.2, "unit": "%"}, {"measurement": "inhibition", "setting": "[12]; at 0.5 µM", "result": "-28.7% (inactive)"}, {"measurement": "inhibition", "setting": "[12]; cisplatin combo, at 0.05 µM", "result": 99.2, "unit": "%"}, {"measurement": "inhibition", "setting": "[12]; cisplatin combo, at 0.5 µM", "result": -32.2, "unit": "%"}, {"measurement": "inhibition", "setting": "[12]; cisplatin combo, at 5 µM", "result": -58, "unit": "%"}, {"measurement": "inhibition", "setting": "[12]; measured here: 5 uM single agent, at 5 µM", "result": -16.2, "unit": "%"}, {"measurement": "inhibition", "setting": "[13]; at 0.5 µM", "result": "84.8% (active)"}, {"measurement": "inhibition", "setting": "[13]; measured here: with BGB IC20, at 0.5 µM", "result": 92.6, "unit": "%"}, {"measurement": "inhibition", "setting": "[13]; measured here: with BGB IC20, at 5 µM", "result": 100, "unit": "%"}, {"measurement": "inhibition", "setting": "[13]; measured here: with cisplatin IC20, at 0.5 µM", "result": 90.8, "unit": "%"}, {"measurement": "inhibition", "setting": "[13]; measured here: with cisplatin IC20, at 5 µM", "result": 99.6, "unit": "%"}, {"measurement": "inhibition", "setting": "[13]; single agent, at 5 µM", "result": 99.9, "unit": "%"}, {"measurement": "inhibition", "setting": "[14]; at 0.5 µM", "result": "77.8% (inactive)"}, {"measurement": "inhibition", "setting": "[14]; measured here: BGB combination, at 0.5 µM", "result": 73.3, "unit": "%"}, {"measurement": "inhibition", "setting": "[14]; measured here: BGB combination, at 5 µM", "result": 54, "unit": "%"}, {"measurement": "inhibition", "setting": "[14]; measured here: cisplatin combination, at 0.5 µM", "result": 77.3, "unit": "%"}, {"measurement": "inhibition", "setting": "[14]; measured here: cisplatin combination, at 5 µM", "result": 74.2, "unit": "%"}, {"measurement": "inhibition", "setting": "[15]; at 0.5 µM", "result": "17.8% (inactive)"}, {"measurement": "inhibition", "setting": "[15]; cisplatin combination, at 0.5 µM", "result": 8.05, "unit": "%"}, {"measurement": "inhibition", "setting": "[15]; cisplatin combination, at 5 µM", "result": -42.9, "unit": "%"}, {"measurement": "inhibition", "setting": "[15]; measured here: BGB IC40 combination 0.05 uM, at 0.05 µM", "result": 16.7, "unit": "%"}, {"measurement": "inhibition", "setting": "[15]; single agent, at 5 µM", "result": -25, "unit": "%"}, {"measurement": "inhibition", "setting": "[16]; at 0.5 µM", "result": "68.3% (inactive)"}, {"measurement": "inhibition", "setting": "[16]; cisplatin combo, at 5 µM", "result": 59.8, "unit": "%"}, {"measurement": "inhibition", "setting": "[16]; measured here: BGB IC40 combination, at 0.05 µM", "result": -12.7, "unit": "%"}, {"measurement": "inhibition", "setting": "[16]; measured here: combination with cisplatin, at 0.5 µM", "result": 58.3, "unit": "%"}, {"measurement": "inhibition", "setting": "[16]; single agent, at 5 µM", "result": 76.8, "unit": "%"}]}
{"smiles": "CC(=O)N[C@H]1[C@H](O[C@@H]2c3ccc(c(Cl)c3)Oc3cc4cc(c3O[C@@H]3O[C@H](CO)[C@@H](O)[C@H](O)[C@H]3NC(=O)CCCCCCCC(C)C)Oc3ccc(cc3Cl)C[C@H]3NC(=O)[C@H](N)c5ccc(O)c(c5)Oc5cc(O)cc(c5)[C@H](NC3=O)C(=O)N[C@H]4C(=O)N[C@H]3C(=O)N[C@@H]2C(=O)N[C@@H](C(=O)O)c2cc(O)cc(O[C@H]4O[C@H](CO)[C@@H](O)[C@H](O)[C@@H]4O)c2-c2cc3ccc2O)O[C@H](CO)[C@@H](O)[C@@H]1O", "values": [{"measurement": "outcome", "setting": "[1]", "result": "inactive"}, {"measurement": "outcome", "setting": "[2]", "result": "inactive"}, {"measurement": "outcome", "setting": "[3]", "result": "inactive"}, {"measurement": "outcome", "setting": "[4]", "result": "inactive"}, {"measurement": "outcome", "setting": "[5]", "result": "inactive"}, {"measurement": "outcome", "setting": "[6]", "result": "inactive"}, {"measurement": "outcome", "setting": "[7]", "result": "inactive"}, {"measurement": "outcome", "setting": "[8]", "result": "inactive"}]}
